Assay results published in the supplement of paper PMC10849652.
Of roughly 7,900 targets only a part is listed; those with a hit were picked by preference. About 0.6% of all pairs of compound and target were hits.

Key:
Test in all cases: log2 fold change, soluble protein after heating vs DMSO (PISA); higher = thermal stabilisation; K562 cells, 10 uM, 30 min; active = over 0.2 and 3.5 SD of the protein, either way, in both replicates (recomputed)
[1] = compound: C/C(=N\NC(=O)C1=CC(=CC=C1)S(=O)(=O)N2CCOCC2)/C3=C(C=CC(=C3)Cl)O
Outline: (§1)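 Soluble protein was defined as the supernatant after 21,000xg for 90 min. It came from K562 cells at 2×10^6 cells/mL given 10 μM compound for 30 min, heated in aliquots for 3 min across 48°C-58°C, pooled, and extracted in PBS with 0.5% NP-40 at 4°C, and was quantified by TMTpro 16plex LC-MS/MS with equalised channel sums. Thermal stability against control samples, from duplicates, is reported as log2 fold change.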

[2] = compound: C1=CC2=C(C=CC(=C2)/C=C\3/C(=O)NC(=NCC4=CC=CS4)S3)N=C1
Outline: as §1

[3] = compound: C1=CC2=NC=CN=C2C=C1/C=C/3\C(=O)NC(=O)S3
Outline: as §1

[4] = compound: C1=CC=C2C(=C1)C3=NNC4=CC=CC(=C43)C2=O
Outline: as §1

[5] = compound: C1CCN(C1)C(=O)NC2=CC=CC(=C2)NC3=NC=C(C(=N3)NCCC4=CN=CN4)Br
Outline: as §1

[6] = compound: C1CN(CCC1(CC2=CC=C(C=C2)Cl)N)C3=NC=NC4=C3C=CN4
Outline: as §1

ibrutinib = compound: C=CC(=O)N1CCC[C@@H](n2nc(-c3ccc(Oc4ccccc4)cc3)c3c(N)ncnc32)C1 [ibrutinib]
Outline: as §1

[7] = compound: CC(=O)c1cnc2ccc(-c3cc(Cl)c(O)c(Cl)c3)nc2c1N[C@H]1CC[C@H](CN(C)C)CC1
Outline: as §1

[8] = compound: CC1=C(C(CC(=O)N1)C2=CC=C(C=C2)C(F)(F)F)C(=O)NC3=C(C=C4C(=C3)C=NN4)F
Outline: as §1

[9] = compound: CC1=C(C2=C(C=C1)C(=O)C3=CC=CC=C3N2CCCN)C
Outline: as §1

IRAK-1-4 Inhibitor I = compound: C1COCCN1CCN2C3=CC=CC=C3N=C2NC(=O)C4=CC(=CC=C4)[N+](=O)[O-] [IRAK-1-4 Inhibitor I]
Outline: as §1

pinometostat = compound: CC(C)N(C[C@H]1O[C@@H](n2cnc3c(N)ncnc32)[C@H](O)[C@@H]1O)[C@H]1C[C@@H](CCc2nc3cc(C(C)(C)C)ccc3[nH]2)C1 [pinometostat]
Outline: as §1

erlotinib = compound: C#Cc1cccc(Nc2ncnc3cc(OCCOC)c(OCCOC)cc23)c1 [erlotinib]
Outline: as §1

[10] = compound: C1=CC(=C(C=C1Cl)C2=NC3=NC=CN=C3C(=N2)NC4=CC=NC=C4)F
Outline: as §1

[11] = compound: C1=CC(=CC=C1C2=NC3=C(N2)C=C(C=C3)C(=O)N)OC4=CC=C(C=C4)Cl
Outline: as §1

[12] = compound: CC(C)(O)CC(=O)NCCn1ccc2ncnc(Nc3ccc(Oc4cccc(C(F)(F)F)c4)c(Cl)c3)c21
Outline: as §1

[13] = compound: CC(C)C1=C2N=C(C=C(N2N=C1)NCC3=CC=CC=C3)NCCCCCCN
Outline: as §1

[14] = compound: C1=CC=C(C=C1)C2=NC(=C(N2)C3=CC=NC=C3)C4=CC(=C(C=C4)Cl)O
Outline: as §1

ralimetinib = compound: CC(C)(C)Cn1c(N)nc2ccc(-c3[nH]c(C(C)(C)C)nc3-c3ccc(F)cc3)nc21 [ralimetinib]
Outline: as §1

[15] = compound: CC(C)C[C@@H](C=O)NC(=O)[C@H](CC(C)C)NC(=O)[C@H](CC(C)C)NC(=O)OCc1ccccc1
Outline: as §1

Measured: log2 fold change

S100A10 (UniProt P60903)
UniProt P60903, sequence (P60903 whole entry, looked up): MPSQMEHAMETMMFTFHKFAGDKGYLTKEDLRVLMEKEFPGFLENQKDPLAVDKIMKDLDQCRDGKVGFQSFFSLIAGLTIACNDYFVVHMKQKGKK
inactive: [1] 0.122 | [2] 0.194 | [3] 0.052 | [4] -0.096 | [5] -0.042 | [6] -0.013 | ibrutinib 0.605 | [7] -0.345 | [8] -0.06 | [9] 0.522

SCLT1 (UniProt Q96NL6)
UniProt Q96NL6, sequence (Q96NL6 whole entry, looked up): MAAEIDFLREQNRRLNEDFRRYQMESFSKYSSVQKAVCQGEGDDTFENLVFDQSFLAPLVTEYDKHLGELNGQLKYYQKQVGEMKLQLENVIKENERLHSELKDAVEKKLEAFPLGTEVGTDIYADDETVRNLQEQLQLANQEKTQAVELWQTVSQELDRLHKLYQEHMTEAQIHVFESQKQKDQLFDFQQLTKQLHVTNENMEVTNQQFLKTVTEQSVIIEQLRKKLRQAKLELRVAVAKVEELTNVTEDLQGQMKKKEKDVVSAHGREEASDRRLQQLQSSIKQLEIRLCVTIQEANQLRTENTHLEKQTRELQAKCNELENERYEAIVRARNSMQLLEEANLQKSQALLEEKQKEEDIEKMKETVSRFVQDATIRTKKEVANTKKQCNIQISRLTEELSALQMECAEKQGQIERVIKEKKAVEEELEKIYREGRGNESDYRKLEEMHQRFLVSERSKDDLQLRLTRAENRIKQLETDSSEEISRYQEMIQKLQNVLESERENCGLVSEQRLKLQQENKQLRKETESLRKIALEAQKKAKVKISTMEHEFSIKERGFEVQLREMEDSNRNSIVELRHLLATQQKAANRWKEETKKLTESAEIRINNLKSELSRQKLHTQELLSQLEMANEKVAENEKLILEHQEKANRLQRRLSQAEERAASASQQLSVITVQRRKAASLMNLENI
inactive: [3] -0.002 | [5] -0.088 | [6] 0.051 | IRAK-1-4 Inhibitor I -0.046 | ibrutinib -0.049 | pinometostat 0.005 | [8] -0.118 | [9] 0.129

RBM26 isoform 3 (UniProt Q5T8P6)
inactive: [1] 0.22 | [2] -0.079 | [4] -0.149 | [7] -0.528

RICTOR isoform 3 (UniProt Q6R327)
UniProt Q6R327, sequence (Q6R327 whole entry, looked up): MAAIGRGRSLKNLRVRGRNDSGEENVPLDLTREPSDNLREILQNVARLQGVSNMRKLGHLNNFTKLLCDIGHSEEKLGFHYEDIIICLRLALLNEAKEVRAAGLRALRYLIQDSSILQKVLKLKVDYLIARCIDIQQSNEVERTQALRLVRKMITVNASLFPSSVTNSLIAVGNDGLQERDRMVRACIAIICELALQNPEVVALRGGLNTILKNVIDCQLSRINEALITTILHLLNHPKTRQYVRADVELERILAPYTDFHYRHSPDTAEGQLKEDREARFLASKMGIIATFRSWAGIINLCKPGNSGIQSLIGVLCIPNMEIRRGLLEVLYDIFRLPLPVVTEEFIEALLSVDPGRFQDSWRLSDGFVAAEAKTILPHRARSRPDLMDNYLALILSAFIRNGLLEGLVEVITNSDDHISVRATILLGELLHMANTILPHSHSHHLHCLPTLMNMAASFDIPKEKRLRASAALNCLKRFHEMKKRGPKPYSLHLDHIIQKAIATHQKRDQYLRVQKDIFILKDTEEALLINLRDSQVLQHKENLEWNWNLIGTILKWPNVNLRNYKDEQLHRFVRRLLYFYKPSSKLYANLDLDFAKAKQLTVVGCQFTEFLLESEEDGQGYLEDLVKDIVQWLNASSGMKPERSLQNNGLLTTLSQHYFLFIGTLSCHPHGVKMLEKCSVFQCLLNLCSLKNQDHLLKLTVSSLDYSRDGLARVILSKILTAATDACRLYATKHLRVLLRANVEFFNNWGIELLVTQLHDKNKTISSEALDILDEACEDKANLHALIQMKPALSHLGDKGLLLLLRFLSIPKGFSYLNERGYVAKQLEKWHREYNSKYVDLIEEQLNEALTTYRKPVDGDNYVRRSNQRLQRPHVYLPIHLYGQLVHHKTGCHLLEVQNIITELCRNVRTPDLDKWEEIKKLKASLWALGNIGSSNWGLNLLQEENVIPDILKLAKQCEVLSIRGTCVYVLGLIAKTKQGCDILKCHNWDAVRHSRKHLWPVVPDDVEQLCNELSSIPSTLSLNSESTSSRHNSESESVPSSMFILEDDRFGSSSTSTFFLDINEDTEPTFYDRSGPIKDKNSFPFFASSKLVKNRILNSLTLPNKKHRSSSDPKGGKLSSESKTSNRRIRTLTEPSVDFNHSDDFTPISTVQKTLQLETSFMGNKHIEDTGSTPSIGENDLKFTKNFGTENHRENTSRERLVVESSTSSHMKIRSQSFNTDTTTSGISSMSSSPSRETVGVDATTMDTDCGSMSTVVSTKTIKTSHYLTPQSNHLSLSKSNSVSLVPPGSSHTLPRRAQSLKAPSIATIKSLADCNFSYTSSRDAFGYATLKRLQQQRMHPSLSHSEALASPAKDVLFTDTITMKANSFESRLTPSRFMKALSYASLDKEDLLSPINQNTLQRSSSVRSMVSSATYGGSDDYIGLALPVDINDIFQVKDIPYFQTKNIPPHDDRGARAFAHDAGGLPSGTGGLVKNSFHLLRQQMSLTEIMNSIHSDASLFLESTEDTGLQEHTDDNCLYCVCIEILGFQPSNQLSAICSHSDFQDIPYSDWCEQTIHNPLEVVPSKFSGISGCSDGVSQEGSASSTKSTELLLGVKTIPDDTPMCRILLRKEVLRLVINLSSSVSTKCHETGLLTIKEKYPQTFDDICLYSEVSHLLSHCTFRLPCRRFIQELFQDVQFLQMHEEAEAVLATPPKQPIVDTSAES
inactive: erlotinib 0.116 | [1] 0.025 | [10] -0.067 | [11] 0.36 | [2] -0.031 | [4] -0.136 | [5] 0.054 | [6] -0.001 | [12] -0.084 | [13] -0.584 | [8] 0.07 | [9] -0.223
active: [7] 0.866

RELA (UniProt Q04206)
inactive: [1] 0.034 | [10] 0.003 | [11] -0.011 | [2] -0.007 | [3] 0.014 | [14] -0.002 | [4] 0.004 | [5] -0.022 | [6] 0.011 | IRAK-1-4 Inhibitor I -0.011 | ibrutinib -0.002 | [7] 0.022 | ralimetinib 0.025 | [12] 0 | [13] -0.018 | [15] 0.031 | pinometostat 0.003 | [8] -0.022 | [9] -0.054

RAB3D (UniProt O95716)
UniProt O95716, sequence (O95716 whole entry, looked up): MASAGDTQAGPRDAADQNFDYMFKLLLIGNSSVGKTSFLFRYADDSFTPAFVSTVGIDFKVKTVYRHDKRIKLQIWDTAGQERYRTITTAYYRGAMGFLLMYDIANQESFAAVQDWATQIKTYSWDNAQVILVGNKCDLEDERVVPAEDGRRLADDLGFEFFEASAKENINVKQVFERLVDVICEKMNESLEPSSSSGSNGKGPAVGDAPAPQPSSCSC
active: [15] -0.605
inactive: erlotinib -0.094 | [1] 0.036 | [11] -0.141 | [2] -0.055 | [3] 0.006 | [14] -0.145 | [4] -0.058 | [5] 0.007 | [6] 0.036 | ibrutinib -0.096 | [7] -0.02 | ralimetinib 0.133 | [13] 0.121 | [8] -0.14 | [9] -0.104

SDC3 (UniProt O75056)
inactive: [1] -0.135 | [10] -0.015 | [2] 0.05 | [4] -0.157 | [5] -0.139 | [6] 0.203 | [7] 0.089 | [12] -0.006 | [8] 0.042 | [9] -0.036

RALGPS2 (UniProt Q86X27)
inactive: erlotinib -0.43 | [1] -0.07 | [10] -0.321 | [11] 0.037 | [2] -0.079 | [3] 0.111 | [4] -0.012 | [5] -0.06 | [6] 0.154 | IRAK-1-4 Inhibitor I -0.249 | ibrutinib 0.061 | [7] -0.045 | [12] 0.051 | [13] 0.141 | pinometostat 0.397 | [9] 0.029

RNF41 (UniProt Q9H4P4)
inactive: [1] 0.043 | [2] -0.074 | [3] -0.146 | [4] -0.002 | ibrutinib -0.104 | [7] 0.082

SAMD4B (UniProt Q5PRF9)
inactive: erlotinib -0.117 | [10] -0.17 | [11] -0.13 | [3] 0.124 | [14] -0.135 | [5] 0.037 | [6] 0.045 | IRAK-1-4 Inhibitor I 0.007 | ibrutinib -0.024 | ralimetinib 0.053 | [12] 0.133 | [13] 0.142 | [15] 0.04 | pinometostat 0.051 | [8] 0.05 | [9] 0.039

SH3PXD2B (UniProt A1X283)
UniProt A1X283, sequence (A1X283 whole entry, looked up): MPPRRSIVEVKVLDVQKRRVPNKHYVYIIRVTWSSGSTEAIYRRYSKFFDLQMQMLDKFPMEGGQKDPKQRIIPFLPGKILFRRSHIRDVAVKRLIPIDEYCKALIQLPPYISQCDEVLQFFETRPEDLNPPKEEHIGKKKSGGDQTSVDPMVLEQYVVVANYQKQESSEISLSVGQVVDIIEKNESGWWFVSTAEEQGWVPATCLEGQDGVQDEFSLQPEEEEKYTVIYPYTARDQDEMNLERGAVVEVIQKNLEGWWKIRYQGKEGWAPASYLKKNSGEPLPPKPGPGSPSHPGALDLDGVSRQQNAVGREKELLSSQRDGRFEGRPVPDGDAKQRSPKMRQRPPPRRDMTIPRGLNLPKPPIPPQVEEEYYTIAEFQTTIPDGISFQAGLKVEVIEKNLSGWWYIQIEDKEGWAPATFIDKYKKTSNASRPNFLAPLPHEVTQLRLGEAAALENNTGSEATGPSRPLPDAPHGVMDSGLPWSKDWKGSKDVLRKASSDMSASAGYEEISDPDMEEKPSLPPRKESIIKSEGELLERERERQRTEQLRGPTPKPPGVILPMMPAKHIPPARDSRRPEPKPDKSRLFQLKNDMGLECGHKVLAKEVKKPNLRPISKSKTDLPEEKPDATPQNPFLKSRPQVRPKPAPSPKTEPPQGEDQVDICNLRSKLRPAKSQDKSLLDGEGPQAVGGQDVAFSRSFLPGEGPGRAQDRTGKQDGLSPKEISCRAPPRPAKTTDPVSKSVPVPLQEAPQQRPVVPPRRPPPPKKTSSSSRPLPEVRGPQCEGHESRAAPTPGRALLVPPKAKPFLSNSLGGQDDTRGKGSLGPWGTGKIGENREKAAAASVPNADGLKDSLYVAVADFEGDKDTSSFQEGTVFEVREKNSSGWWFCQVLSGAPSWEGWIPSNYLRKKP
inactive: erlotinib 0 | [1] -0.036 | [10] -0.013 | [11] -0.153 | [2] 0.04 | [3] -0.012 | [4] 0.04 | [5] -0.034 | [6] 0.132 | ibrutinib -0.115 | [7] -0.005 | [12] 0.035 | [13] 0.075 | [8] -0.054 | [9] 0.027

RPS3 (UniProt E9PJN9)
inactive: [14] 0.203 | [5] 0.021 | [6] -0.151 | ralimetinib 0.228 | [15] 0.134 | [9] -0.126

SLC12A5 (UniProt Q9H2X9)
inactive: erlotinib 0.036 | [1] 0.054 | [11] 0.034 | [2] 0.098 | [3] -0.021 | [4] -0.138 | [5] 0.038 | [6] 0.103 | IRAK-1-4 Inhibitor I -0.024 | ibrutinib -0.006 | [7] -0.101 | [12] 0.14 | [13] 0.052 | pinometostat -0.113 | [9] 0.047
active: [10] -0.49

RBM6 (UniProt P78332)
UniProt P78332, sequence (P78332 whole entry, looked up): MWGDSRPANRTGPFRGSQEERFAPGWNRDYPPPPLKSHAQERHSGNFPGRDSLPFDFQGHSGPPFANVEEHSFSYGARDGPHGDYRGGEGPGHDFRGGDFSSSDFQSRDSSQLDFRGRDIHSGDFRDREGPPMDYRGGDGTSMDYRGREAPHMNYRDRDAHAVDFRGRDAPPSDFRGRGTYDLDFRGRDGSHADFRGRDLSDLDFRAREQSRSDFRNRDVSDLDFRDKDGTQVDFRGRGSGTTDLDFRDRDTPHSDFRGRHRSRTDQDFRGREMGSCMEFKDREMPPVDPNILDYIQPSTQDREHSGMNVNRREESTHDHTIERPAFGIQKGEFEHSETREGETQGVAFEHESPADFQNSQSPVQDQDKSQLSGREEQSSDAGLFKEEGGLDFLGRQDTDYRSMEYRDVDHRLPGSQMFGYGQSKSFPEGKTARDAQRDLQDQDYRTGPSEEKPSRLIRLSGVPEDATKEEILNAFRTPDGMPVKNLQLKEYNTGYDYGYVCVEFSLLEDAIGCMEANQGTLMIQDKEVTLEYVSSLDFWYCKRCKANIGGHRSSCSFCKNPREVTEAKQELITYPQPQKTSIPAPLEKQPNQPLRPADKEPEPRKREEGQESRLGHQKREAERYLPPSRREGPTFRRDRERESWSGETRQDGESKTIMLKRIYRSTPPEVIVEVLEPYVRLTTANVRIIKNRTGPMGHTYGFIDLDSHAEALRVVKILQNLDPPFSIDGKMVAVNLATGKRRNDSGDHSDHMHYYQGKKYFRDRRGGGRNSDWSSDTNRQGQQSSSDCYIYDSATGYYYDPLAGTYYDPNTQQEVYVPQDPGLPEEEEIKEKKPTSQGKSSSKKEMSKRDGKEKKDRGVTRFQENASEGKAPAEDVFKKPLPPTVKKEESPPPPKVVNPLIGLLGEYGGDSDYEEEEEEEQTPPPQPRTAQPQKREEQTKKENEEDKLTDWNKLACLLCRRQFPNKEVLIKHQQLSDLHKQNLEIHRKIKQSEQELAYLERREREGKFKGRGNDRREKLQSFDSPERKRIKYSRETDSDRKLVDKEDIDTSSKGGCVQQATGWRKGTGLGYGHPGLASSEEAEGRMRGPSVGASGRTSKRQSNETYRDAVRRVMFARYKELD
inactive: [1] 0.019 | [2] 0.036 | [4] -0.1 | [5] 0.048 | [6] 0.018 | IRAK-1-4 Inhibitor I 0.146 | [7] -0.208 | pinometostat -0.09 | [8] -0.19 | [9] -0.16

RPS6KA3 (UniProt P51812)
inactive: erlotinib -0.024 | [1] 0.08 | [10] 0.018 | [11] 0.072 | [3] 0.061 | [14] -0.043 | [5] -0.085 | [6] -0.017 | IRAK-1-4 Inhibitor I 0.03 | ibrutinib -0.048 | [7] -0.194 | [12] -0.061 | [13] -0.076 | [15] 0.121 | pinometostat 0.011 | [8] 0.01 | [9] 0.001
active: [4] -0.345 | ralimetinib -0.359

SAP30 (UniProt O75446)
UniProt O75446, sequence (O75446 whole entry, looked up): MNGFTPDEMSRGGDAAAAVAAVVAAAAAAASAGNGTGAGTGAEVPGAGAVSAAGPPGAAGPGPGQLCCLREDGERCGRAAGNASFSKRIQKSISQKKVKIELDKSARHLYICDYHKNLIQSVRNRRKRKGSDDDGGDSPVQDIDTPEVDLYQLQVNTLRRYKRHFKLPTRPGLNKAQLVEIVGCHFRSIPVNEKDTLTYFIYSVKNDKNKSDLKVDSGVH
inactive: erlotinib -0.04 | [1] 0.061 | [10] -0.069 | [11] -0.027 | [2] 0.018 | [4] -0.13 | IRAK-1-4 Inhibitor I 0.018 | [7] 0.085 | [12] 0.151 | [13] 0.111 | pinometostat 0.111 | [8] 0.041
